Laboratory results reported in PubChem BioAssay (NCI).
About 83,000 compounds went through this panel and 20% of them were active in at least one assay; those are over-represented in the sample as a whole.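 48-hour exposure, single concentration, 96-well plates; percent growth endpoint where 0 means no net growth. Active: below 10.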 Values without a mark were called inactive. Activity calls are given as the source filed them.

Key:
Test in all cases: NCI-60 one-dose screen, 48 h (100 = growth as untreated, 0 = no growth, -100 = all killed)
Details in all cases: 10 µM unless noted
[1] = tested on: HCT-15 colon
[2] = tested on: HT29 colon
[3] = tested on: SNB-75 CNS
[4] = tested on: SNB-19 CNS
[5] = tested on: U251 CNS
[6] = tested on: PC-3 prostate
[7] = tested on: SK-MEL-5 melanoma
[8] = tested on: UACC-62 melanoma
[9] = tested on: LOX IMVI melanoma
[10] = tested on: SK-MEL-28 melanoma
[11] = tested on: SK-MEL-2 melanoma
[12] = tested on: SN12C renal
[13] = tested on: UO-31 renal
[14] = tested on: TK-10 renal
[15] = tested on: CAKI-1 renal
[16] = tested on: A498 renal
[17] = tested on: CCRF-CEM leukemia
[18] = tested on: ACHN renal
[19] = tested on: MOLT-4 leukemia
[20] = tested on: EKVX NSCLC

C1CCC(C(CC2CCCCN2)C2CCCCC2)CC1 (stereo not given)
growth [1]: 25% | growth [2]: -53.8% (active) | growth [3]: 7.79% (active) | growth [4]: 13.2% | growth [5]: -61.3% (active) | growth [6]: 23.9% | growth [7]: -94.3% (active) | growth [8]: -7.18% (active) | growth [9]: -95.5% (active) | growth [10]: -84.8% (active) | growth [11]: 64.2% | growth [12]: 20.8% | growth [13]: 11.9% | growth [14]: 21.2% | growth [15]: 5.48% (active) | growth [16]: 51.1% | growth [17]: 4.88% (active)

COC(=O)[C@H](CCCCNC(=O)OCc1ccccc1)NC(=O)[C@@H](NC(=O)Nc1cc(C(F)(F)F)cc(C(F)(F)F)c1)C(C)C
growth [1]: 13.4% [100 µM] | growth [2]: -60.8% [100 µM] (active) | growth [3]: -88.7% [100 µM] (active) | growth [4]: 28% [100 µM] | growth [5]: -88% [100 µM] (active) | growth [6]: -83.9% [100 µM] (active) | growth [7]: -43.4% [100 µM] (active) | growth [8]: -83.6% [100 µM] (active) | growth [9]: -83.3% [100 µM] (active) | growth [10]: -86.3% [100 µM] (active) | growth [11]: -77.3% [100 µM] (active) | growth [12]: -88.3% [100 µM] (active) | growth [13]: -88.6% [100 µM] (active) | growth [14]: -44% [100 µM] (active) | growth [18]: -99.4% [100 µM] (active) | growth [15]: -36.3% [100 µM] (active) | growth [16]: -5.02% [100 µM] (active) | growth [19]: -7.72% [100 µM] (active)

CCOc1cc(CCNS(=O)(=O)c2ccc(C)cc2)c(C(C)=O)cc1OCC
growth [1]: 83.3% [100 µM] | growth [2]: 79.7% [100 µM] | growth [3]: 93.3% [100 µM] | growth [4]: 87.3% [100 µM] | growth [5]: 86.4% [100 µM] | growth [6]: 33.5% [100 µM] | growth [7]: 66.1% [100 µM] | growth [8]: 59% [100 µM] | growth [9]: 87.1% [100 µM] | growth [10]: 108% [100 µM] | growth [11]: 86.1% [100 µM] | growth [12]: 80.5% [100 µM] | growth [13]: -69.9% [100 µM] (active) | growth [14]: 84.6% [100 µM] | growth [18]: 75.5% [100 µM] | growth [15]: 36% [100 µM] | growth [16]: 62.1% [100 µM] | growth [19]: 9.64% [100 µM] (active)

CCCCCc1c(C)[nH]c(/C=C2\N=C(c3ccc[nH]3)C=C2Oc2ccc(Cl)cc2)c1C
growth [1]: -26.6% [100 µM] (active) | growth [2]: 0.582% [100 µM] (active) | growth [3]: -40% [100 µM] (active) | growth [4]: -32.9% [100 µM] (active) | growth [5]: -94.9% [100 µM] (active) | growth [6]: 5.67% [100 µM] (active) | growth [7]: -90% [100 µM] (active) | growth [8]: -83.2% [100 µM] (active) | growth [9]: -69.2% [100 µM] (active) | growth [10]: -52.4% [100 µM] (active) | growth [11]: -73.1% [100 µM] (active) | growth [12]: -7.03% [100 µM] (active) | growth [14]: -6.56% [100 µM] (active) | growth [18]: -48% [100 µM] (active) | growth [15]: -22.7% [100 µM] (active) | growth [16]: -49% [100 µM] (active) | growth [19]: -23.6% [100 µM] (active)

CCCCCc1c(C)[nH]c(/C=C2\N=C(c3ccc[nH]3)C=C2Oc2ccccc2)c1C
growth [1]: -99.5% [100 µM] (active) | growth [2]: -56.9% [100 µM] (active) | growth [3]: -62.1% [100 µM] (active) | growth [4]: -95.2% [100 µM] (active) | growth [5]: -99.6% [100 µM] (active) | growth [6]: -21.6% [100 µM] (active) | growth [7]: -61% [100 µM] (active) | growth [8]: -92.3% [100 µM] (active) | growth [9]: -90% [100 µM] (active) | growth [10]: -95.1% [100 µM] (active) | growth [11]: -63.3% [100 µM] (active) | growth [12]: -63.4% [100 µM] (active) | growth [13]: -70.1% [100 µM] (active) | growth [14]: -62% [100 µM] (active) | growth [18]: -61% [100 µM] (active) | growth [15]: -62.8% [100 µM] (active) | growth [16]: -75.3% [100 µM] (active) | growth [19]: -40.2% [100 µM] (active)

FC(F)(F)c1ccc(-c2cnc(-c3nn[nH]n3)nc2NC2CCCCCC2)cc1
growth [1]: 38.7% [50 µM] | growth [2]: 66.8% [50 µM] | growth [3]: 93.7% [50 µM] | growth [4]: 41.3% [50 µM] | growth [5]: 33.8% [50 µM] | growth [6]: 28.5% [50 µM] | growth [7]: 71% [50 µM] | growth [8]: 41.6% [50 µM] | growth [9]: 41.6% [50 µM] | growth [10]: 74.1% [50 µM] | growth [11]: 47.3% [50 µM] | growth [12]: 50.9% [50 µM] | growth [13]: 38.2% [50 µM] | growth [14]: 105% [50 µM] | growth [18]: 68.9% [50 µM] | growth [15]: 36.8% [50 µM] | growth [16]: 61.5% [50 µM] | growth [19]: 25.4% [50 µM]

CCCCCCCC[Si](OCC)(OCC)OCC
growth [1]: 107% | growth [2]: 103% | growth [3]: 85.2% | growth [4]: 100% | growth [5]: 98.9% | growth [6]: 91.5% | growth [7]: 111% | growth [8]: 104% | growth [9]: 103% | growth [10]: 104% | growth [11]: 102% | growth [12]: 106% | growth [13]: 81.1% | growth [14]: 90.8% | growth [18]: 98.2% | growth [15]: 54.9% | growth [16]: 105% | growth [19]: 95.7%

CCCCCCCCCCCCCCCCNC(=O)Nc1ccc2ccccc2c1
growth [1]: 103% | growth [2]: 107% | growth [3]: 98.1% | growth [4]: 96.9% | growth [5]: 105% | growth [6]: 91.5% | growth [7]: 99.4% | growth [8]: 92.7% | growth [9]: 101% | growth [10]: 108% | growth [11]: 118% | growth [12]: 89.7% | growth [13]: 104% | growth [14]: 110% | growth [18]: 108% | growth [15]: 107% | growth [16]: 104% | growth [19]: 105%

CCOC(=O)c1sc(NC(=O)COc2cccc(/C=C3\Cc4ccc(Cl)cc4C3=O)c2)nc1C
growth [1]: 97.4% | growth [2]: 118% | growth [3]: 113% | growth [4]: 99.9% | growth [5]: 99.4% | growth [6]: 103% | growth [7]: 97.4% | growth [8]: 95.8% | growth [9]: 97.7% | growth [10]: 118% | growth [20]: 107% | growth [12]: 105% | growth [13]: -17.4% (active) | growth [14]: 145% | growth [18]: 110% | growth [15]: 84.6% | growth [16]: 133% | growth [17]: 114% | growth [19]: 105%

NC(=O)c1cc(Br)cc(Br)c1NS(=O)(=O)c1ccccc1
growth [1]: 100% | growth [2]: 110% | growth [3]: 68.2% | growth [4]: 105% | growth [5]: 108% | growth [6]: 89.2% | growth [7]: 98.2% | growth [8]: 94.9% | growth [9]: 99.4% | growth [10]: 110% | growth [11]: 110% | growth [12]: 95.9% | growth [13]: 75% | growth [14]: 130% | growth [18]: 100% | growth [15]: 89.8% | growth [16]: 96.1% | growth [17]: 91.8% | growth [19]: 123%

Cc1cc(Br)c(C)cc1Br
growth [1]: 101% | growth [2]: 94.2% | growth [3]: 100% | growth [4]: 108% | growth [5]: 98.9% | growth [6]: 95.8% | growth [7]: 96.9% | growth [8]: 102% | growth [9]: 97.6% | growth [10]: 103% | growth [11]: 100% | growth [12]: 108% | growth [13]: 91.3% | growth [14]: 105% | growth [18]: 102% | growth [15]: 95.2% | growth [16]: 77.7% | growth [17]: 94.4% | growth [19]: 87.3%

O=C(COc1ccc(/C=C2\Cc3ccccc3C2=O)cc1)c1ccc(Cl)cc1
growth [1]: 96.1% | growth [2]: 109% | growth [3]: 94.5% | growth [4]: 95.7% | growth [5]: 93.7% | growth [6]: 92.1% | growth [7]: 98.4% | growth [8]: 95.2% | growth [9]: 92.8% | growth [10]: 117% | growth [20]: 101% | growth [12]: 98.9% | growth [13]: -7.83% (active) | growth [14]: 133% | growth [18]: 107% | growth [15]: 78.2% | growth [16]: 108% | growth [17]: 95.2% | growth [19]: 95.9%

[N-]=[N+]=NCc1ncc(-c2ccc(C(F)(F)F)cc2)c(NC2CCCCCC2)n1
growth [1]: 80.2% [50 µM] | growth [2]: 69.8% [50 µM] | growth [3]: 65.8% [50 µM] | growth [4]: 85.2% [50 µM] | growth [5]: 73% [50 µM] | growth [6]: 35.6% [50 µM] | growth [7]: 84.2% [50 µM] | growth [8]: 79.2% [50 µM] | growth [9]: 82.2% [50 µM] | growth [10]: 98.1% [50 µM] | growth [11]: 78.2% [50 µM] | growth [12]: 85.2% [50 µM] | growth [13]: 50% [50 µM] | growth [14]: 112% [50 µM] | growth [18]: 73.1% [50 µM] | growth [15]: 84.3% [50 µM] | growth [16]: 82.5% [50 µM] | growth [19]: 54.7% [50 µM]

COc1ccc(NC(=O)c2ccccc2-c2ccccc2)c(C(N)=O)c1
growth [1]: 32.8% | growth [2]: 11.4% | growth [3]: -10.7% (active) | growth [4]: 39.8% | growth [5]: 45.9% | growth [6]: 32.8% | growth [7]: 29.7% | growth [8]: 55.7% | growth [9]: 36.9% | growth [10]: 59.7% | growth [11]: 26.4% | growth [12]: 61.3% | growth [13]: 40.1% | growth [14]: 76.1% | growth [18]: 40.4% | growth [15]: 41.9% | growth [16]: 30.8% | growth [17]: 11.7% | growth [19]: 20%
